The whole screen tested about 5,500 compounds, of which about 2,000 (36%) were called active. Inconclusive results (about 18%) are left out. Some of the results follow. Values without a mark were called inactive. Cut-off read from the data, not from the text of the source: active = normalized growth mostly below about 0.91 (no sharp cut-off); inconclusive = no clear call, values can overlap the other calls; inactive = mostly above about 0.92.
Test: chemical genetic growth profiling, strain panel (AID 1159580);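 note: tested at 20 µM; growth read once vehicle control cultures reached saturation at 30 °C; 1 = growth at the plate median or of vehicle wells; lower values mean less growth of the strain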
Settings: growth OD

SMILES: COC(=O)Nc1nc2ccc(C(=O)c3ccccc3)cc2[nH]1
- normalized growth (S. cerevisiae deletion strains, locus YJR075W, strain HOC1, hits give low values): 0.924
- normalized growth (S. cerevisiae deletion strains, locus YKL009W, strain mrt4, hits give low values): 1.05
- normalized growth (S. cerevisiae deletion strains, locus YKL085W, strain MDH1 (second series), hits give low values): 1.05
- normalized growth (S. cerevisiae deletion strains, locus YKL085W, strain MDH1, hits give low values): 1.05
- normalized growth (S. cerevisiae deletion strains, locus YKL160W, strain elf1, hits give low values): 0.894 (active)
- normalized growth (S. cerevisiae deletion strains, locus YKL190W, strain CNB1, hits give low values): 1.01
- normalized growth (S. cerevisiae deletion strains, locus YKR001C, strain vps1, hits give low values): 0.956
- normalized growth (S. cerevisiae deletion strains, locus YKR026C, strain gcn3, hits give low values): 0.956
- normalized growth (S. cerevisiae deletion strains, locus YKR091W, strain srl3, hits give low values): 1
- normalized growth (S. cerevisiae deletion strains, locus YLL001W, strain dnm1, hits give low values): 0.933
- normalized growth (S. cerevisiae deletion strains, locus YLL026W, hits give low values): 0.973
- normalized growth (S. cerevisiae deletion strains, locus YLL041C, strain sdh2, hits give low values): 0.984
- normalized growth (S. cerevisiae deletion strains, locus YLR027C, strain aat2, hits give low values): 0.94
- normalized growth (S. cerevisiae deletion strains, locus YLR039C, strain RIC1, hits give low values): 0.938
- normalized growth (S. cerevisiae deletion strains, locus YLR058C, strain SHM2, hits give low values): 1.02
- normalized growth (S. cerevisiae deletion strains, locus YLR102C, strain apc9, hits give low values): 1
- normalized growth (S. cerevisiae deletion strains, locus YLR113W, strain HOG1, hits give low values): 0.946
- normalized growth (S. cerevisiae deletion strains, locus YLR221C, strain rsa3, hits give low values): 0.939
- normalized growth (S. cerevisiae deletion strains, locus YLR258W, strain gsy2, hits give low values): 0.949
- normalized growth (S. cerevisiae deletion strains, locus YLR262C, strain YPT6 (second series), hits give low values): 0.782 (active)
- normalized growth (S. cerevisiae deletion strains, locus YLR262C, strain YPT6, hits give low values): 0.98
- normalized growth (S. cerevisiae deletion strains, locus YLR268W, strain sec22, hits give low values): 0.98
- normalized growth (S. cerevisiae deletion strains, locus YLR320W, strain mms22, hits give low values): 0.849 (active)
- normalized growth (S. cerevisiae deletion strains, locus YLR330W, strain CHS5, hits give low values): 1
- normalized growth (S. cerevisiae deletion strains, locus YLR342W, strain FKS1 (second series), hits give low values): 0.852
- normalized growth (S. cerevisiae deletion strains, locus YLR342W, strain FKS1, hits give low values): 0.908 (active)
- normalized growth (S. cerevisiae deletion strains, locus YLR357W, strain rsc2, hits give low values): 0.925
- normalized growth (S. cerevisiae deletion strains, locus YLR370C, strain arc18, hits give low values): 0.946
- normalized growth (S. cerevisiae deletion strains, locus YLR371W, strain rom2, hits give low values): 1.01
- normalized growth (S. cerevisiae deletion strains, locus YLR384C, strain iki3, hits give low values): 1
- normalized growth (S. cerevisiae deletion strains, locus YLR418C, strain cdc73, hits give low values): 0.932
- normalized growth (S. cerevisiae deletion strains, locus YML016C, strain PPZ1, hits give low values): 1.01
- normalized growth (S. cerevisiae deletion strains, locus YML032C, strain rad52, hits give low values): 0.957
- normalized growth (S. cerevisiae deletion strains, locus YML120C, strain ndi1, hits give low values): 0.96
- normalized growth (S. cerevisiae deletion strains, locus YML124C, strain tub3, hits give low values): 0.207 (active)
- normalized growth (S. cerevisiae deletion strains, locus YMR058W, strain fet3, hits give low values): 0.968
- normalized growth (S. cerevisiae deletion strains, locus YMR078C, strain ctf18, hits give low values): 0.986
- normalized growth (S. cerevisiae deletion strains, locus YMR125W, strain sto1, hits give low values): 1.03
- normalized growth (S. cerevisiae deletion strains, locus YMR129W, hits give low values): 0.987
- normalized growth (S. cerevisiae deletion strains, locus YMR205C, strain PFK2, hits give low values): 0.806 (active)
- normalized growth (S. cerevisiae deletion strains, locus YMR223W, strain ubp8, hits give low values): 0.965
- normalized growth (S. cerevisiae deletion strains, locus YMR231W, strain pep5, hits give low values): 0.955
- normalized growth (S. cerevisiae deletion strains, locus YMR263W, strain SAP30, hits give low values): 0.999
- normalized growth (S. cerevisiae deletion strains, locus YMR307W, strain GAS1, hits give low values): 0.463 (active)
- normalized growth (S. cerevisiae deletion strains, locus YNL067W, strain RPL9B, hits give low values): 0.978
- normalized growth (S. cerevisiae deletion strains, locus YNL071W, strain lat1, hits give low values): 0.925
- normalized growth (S. cerevisiae deletion strains, locus YNL128W, strain TEP1, hits give low values): 1.01
- normalized growth (S. cerevisiae deletion strains, locus YNL153C, strain GIM3, hits give low values): 0.0819 (active)
- normalized growth (S. cerevisiae deletion strains, locus YNL183C, strain NPR1, hits give low values): 0.827 (active)
- normalized growth (S. cerevisiae deletion strains, locus YNL209W, strain ssb2, hits give low values): 0.971
- normalized growth (S. cerevisiae deletion strains, locus YNL233W, strain BNI4, hits give low values): 0.814 (active)
- normalized growth (S. cerevisiae deletion strains, locus YNL248C, strain rpa49, hits give low values): 0.977
- normalized growth (S. cerevisiae deletion strains, locus YNL250W, strain rad50, hits give low values): 0.994
- normalized growth (S. cerevisiae deletion strains, locus YNL271C, strain bni1, hits give low values): 1.01
- normalized growth (S. cerevisiae deletion strains, locus YNL298W, strain CLA4, hits give low values): 1
- normalized growth (S. cerevisiae deletion strains, locus YNL307C, strain MCK1, hits give low values): 0.742 (active)
- normalized growth (S. cerevisiae deletion strains, locus YNL322C, strain KRE1 (second series), hits give low values): 0.901 (active)
- normalized growth (S. cerevisiae deletion strains, locus YNL322C, strain KRE1, hits give low values): 0.997
- normalized growth (S. cerevisiae deletion strains, locus YNR049C, strain mso1, hits give low values): 0.981
- normalized growth (S. cerevisiae deletion strains, locus YNR052C, strain pop2, hits give low values): 0.91 (active)
- normalized growth (S. cerevisiae deletion strains, locus YOL006C, strain TOP1, hits give low values): 0.968
- normalized growth (S. cerevisiae deletion strains, locus YOL012C, strain htz1): 0.338
- normalized growth (S. cerevisiae deletion strains, locus YOL147C, strain pex11, hits give low values): 0.988
- normalized growth (S. cerevisiae deletion strains, locus YOR001W, strain rrp6, hits give low values): 0.925
- normalized growth (S. cerevisiae deletion strains, locus YOR061W, strain CKA2, hits give low values): 1
- normalized growth (S. cerevisiae deletion strains, locus YOR069W, strain VPS5, hits give low values): 0.993
- normalized growth (S. cerevisiae deletion strains, locus YOR070C, strain gyp1, hits give low values): 0.949
- normalized growth (S. cerevisiae deletion strains, locus YOR080W, strain dia2, hits give low values): 0.979
- normalized growth (S. cerevisiae deletion strains, locus YOR083W, strain WHI5, hits give low values): 0.896
- normalized growth (S. cerevisiae deletion strains, locus YOR106W, strain vam3, hits give low values): 0.855 (active)
- normalized growth (S. cerevisiae deletion strains, locus YOR136W, strain idh2, hits give low values): 1.01
- normalized growth (S. cerevisiae deletion strains, locus YOR144C, strain elg1, hits give low values): 1
- normalized growth (S. cerevisiae deletion strains, locus YOR184W, strain ser1, hits give low values): 0.717 (active)
- normalized growth (S. cerevisiae deletion strains, locus YOR231W, strain MKK1, hits give low values): 0.931
- normalized growth (S. cerevisiae deletion strains, locus YOR265W, strain rbl2, hits give low values): 0.98
- normalized growth (S. cerevisiae deletion strains, locus YOR270C, strain vph1, hits give low values): 1.07
- normalized growth (S. cerevisiae deletion strains, locus YOR290C, strain snf2, hits give low values): 0.959
- normalized growth (S. cerevisiae deletion strains, locus YOR316C, strain cot1, hits give low values): 1
- normalized growth (S. cerevisiae deletion strains, locus YPL051W, strain arl3, hits give low values): 0.869 (active)
- normalized growth (S. cerevisiae deletion strains, locus YPL055C, strain LGE1, hits give low values): 0.865
- normalized growth (S. cerevisiae deletion strains, locus YPL078C, strain atp4, hits give low values): 0.931
- normalized growth (S. cerevisiae deletion strains, locus YPL106C, strain sse1, hits give low values): 1.12
- normalized growth (S. cerevisiae deletion strains, locus YPL240C, strain hsp82, hits give low values): 0.992
- normalized growth (S. cerevisiae deletion strains, locus YPL241C, strain CIN2, hits give low values): 0.0733 (active)
- normalized growth (S. cerevisiae deletion strains, locus YPL256C, strain CLN2, hits give low values): 0.914
- normalized growth (S. cerevisiae deletion strains, locus YPR119W, strain clb2, hits give low values): 0.998
- normalized growth (S. cerevisiae deletion strains, locus YPR141C, strain kar3, hits give low values): 1.03
- normalized growth (S. cerevisiae deletion strains, locus YPR163C, strain tif3, hits give low values): 0.799 (active)
- normalized growth (S. cerevisiae deletion strains, locus YPR167C, strain met16, hits give low values): 1
- normalized growth (S. cerevisiae deletion strains, strain wtn01, hits give low values): 0.983
- normalized growth (S. cerevisiae strains, strain wild type, hits give low values): 0.99

Reference: PubChem BioAssay AID1159580 (chemical genetic matrix, 2015)
